Compound activity deposited in PubChem BioAssay by National Center for Advancing Translational Sciences (NCATS).
The list is not random: actives were taken first. Their share in the collection is about 2.1%.
Abeta yeast res: restores growth of yeast expressing A-beta42 peptide; yeast expressing A-beta42, growth rescue, OD600, 48 h; response scale: 0% DMSO, 100% iron-clioquinol control; Potency, µM (highest dose often 46.1 µM), most hits filed as activators; actives 0.063% (n = 410,000); AID 1347071; note: nearly all actives have a fitted effect of over 55% in size
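Yeast A-beta toxicity model in growth medium with pinned compounds, 48 h at 30 C; growth read as absorbance at 600 nm. Normalized to FeCl3/clioquinol equimolar mix (positive) and DMSO (negative).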
TDP-43 yeast inh: inhibitors of TDP-43 toxicity in yeast; TDP-43 expressing yeast growth rescue, BacTiter-Glo, 24 h; Potency, µM (top dose mostly 46.1 µM), hits mostly activators; actives 1.8% (n = 410,000); AID 652104; note: nearly all actives have a fitted effect of over 50% in size
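Yeast expressing TDP-43 (pregrown in raffinose, seeded at OD600=0.02 in galactose medium) exposed to compounds 24 hr at 30 deg C. Growth read by BacTiter-Glo luminescence; rescue of toxicity appears as increased signal.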
aSyn rescue: alpha-synuclein toxicity inhibition in yeast. Yeast expressing alpha-synuclein, growth rescue, BacTiter-Glo, 24 h. Potency, µM (doses to about 46.1 µM), most hits filed as activators. actives 0.14% (n = 370,000). AID 652106; note: nearly all actives have a fitted effect of over 65% in size
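Readout is rescue of growth in alpha-synuclein-expressing yeast, so inhibitors of toxicity appear as activators. Growth after 24 hr at 30 deg C in galactose medium is quantified by luminescence.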
FUS suppressor: suppressors of FUS proteinopathy in yeast; S. cerevisiae FUS-expressing, growth rescue, OD600, 24 h; Potency, µM (doses to about 76.6 µM), most hits filed as activators; actives 0.24% (n = 390,000); AID 1347120; note: nearly all actives have a fitted effect of over 55% in size
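Quantitative HTS measuring growth restoration of FUS-toxic yeast. Galactose-induced cells (OD 0.005) were exposed 24hr at 30C to compounds at several concentrations, then absorbance at 600 nm was recorded.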
Of the large screens only hits and unclear results are named; the others gave an inactive call. Calls come from the whole dose curve; as a rule, active = well fitted curve in the direction sought with a large enough effect; inconclusive = small, poorly fitted or top-dose-only effect, or another doubt; inactive = no such curve, though single readings can be large; an effect the other way counts as inactive or inconclusive.

O=C(N/N=C/C(Br)=C/c1ccccc1)C1CC1	TDP-43 yeast inh 22µM
COc1ccc(C(C)(NC(C)=O)c2nc(-c3cccc(C(F)(F)F)c3)cs2)cc1 (stereo not given)	TDP-43 yeast inh 35µM, FUS suppressor inconclusive
O=c1c(Cl)c(Cl)cnn1Cc1ccc(F)cc1	TDP-43 yeast inh 20µM
CC(C)CNc1ncnc2onc(-c3ccc(Cl)cc3)c12	TDP-43 yeast inh 11µM (no result: aSyn rescue)
COc1ccc(/C=C/C(=O)c2ccc(O)cc2)cc1	TDP-43 yeast inh inconclusive
Cc1cccc(CCNc2ncnc3onc(-c4ccc(Cl)cc4)c23)c1	TDP-43 yeast inh 35µM (no result: aSyn rescue)
Cc1ccc(NS(=O)(=O)c2ccc3[nH]c4c(c3c2)CCCCCC4)cc1	TDP-43 yeast inh 14µM (no result: aSyn rescue)
O=C(Cc1ccc(Br)cc1)c1ccc(O)cc1O	TDP-43 yeast inh inconclusive
Clc1ccc(-c2nc3ccccn3c2Nc2ccc3c(c2)OCCO3)s1	none (no result: aSyn rescue)
CC1=C(C(=O)Nc2ccc(C)cc2Cl)C2(CCCCCC2)OC1=O	none (no result: aSyn rescue)
COc1ccc(S(=O)(=O)Nc2cc3c4c(c2)CCN4C(=O)CC3)cc1	none
Cc1nc2ccc(NS(=O)(=O)c3ccccc3Cl)cc2s1	TDP-43 yeast inh 18µM
Cc1onc(-c2ccccc2)c1C(=O)N/N=C/c1cc(Br)c(O)c(Br)c1	none (no result: FUS suppressor)
Cc1ccc(CONS(=O)(=O)c2cc(C)ccc2C)cc1	TDP-43 yeast inh 32µM
Cc1c(C(=O)NCc2cccc([N+](=O)[O-])c2)sc(=O)n1Cc1ccc(F)cc1	none
O=C1CCc2cc(S(=O)(=O)N3CCN(Cc4cccc5c4OCO5)CC3)ccc2N1	none (no result: Abeta yeast res, TDP-43 yeast inh, aSyn rescue)
COc1cccc(NC(=O)CN2CCSc3ccccc32)c1	TDP-43 yeast inh 22µM
CN(C)c1ccnc2sc(C(N)=O)c(N)c12	none
CC(O)(c1ccccc1)c1nc(-c2ccc(F)c(Cl)c2)cs1 (stereo not given)	none
CSCCCNC(=O)c1cn(C(C)c2ccccc2)nn1 (stereo not given)	none (no result: Abeta yeast res, TDP-43 yeast inh, aSyn rescue)
Cc1ccc(-c2ccc(CCC(=O)O)n2-c2ccc(C(C)C)cc2)cc1	FUS suppressor inconclusive (no result: aSyn rescue)
O=C(NCc1ccco1)c1ccc2c(c1)N(Cc1ccccc1)C(=O)c1ccccc1S2	FUS suppressor 32µM (no result: aSyn rescue)
CC(C)(C)NC(=O)C(c1ccnc2ccccc12)n1c(=O)c(-c2cc3ccccc3[nH]2)nc2ccccc21 (stereo not given)	aSyn rescue inconclusive, FUS suppressor inconclusive
Cc1ccc(C)c(S(=O)(=O)c2c(C)cc(C)nc2Cl)c1	TDP-43 yeast inh 11µM
O=C(Nc1ccccc1)C(Cl)C(=O)c1ccccc1 (stereo not given)	none
CCCCNc1nc(N(C)c2ccccc2)nc(-n2ccnc2)n1	TDP-43 yeast inh 14.1µM
COc1ccccc1NC(=O)c1nc(S(=O)(=O)Cc2ccccc2)ncc1Cl	none
Cc1cn(C2OC(COC(=O)c3ccccc3)C(OC(=O)c3ccccc3)C2OC(=O)c2ccccc2)c(=O)[nH]c1=O (stereo not given)	FUS suppressor 25.1µM
COc1ccc(OC)c(C(=O)Cn2nnc3ccccc3c2=O)c1	none
CC(C)(C)C(=O)Nc1ccc(C(=O)N/N=C/c2ccccc2OC(=O)c2ccc(Cl)cc2)cc1	FUS suppressor 22µM
O=C(CCCOc1ccc(Cl)cc1Cl)N/N=C/c1ccccc1O	Abeta yeast res inconclusive, TDP-43 yeast inh inconclusive, aSyn rescue 22µM (no result: FUS suppressor)
CCCCOc1ccc(C(=O)NCCS(=O)(=O)N2CCN(c3ccccc3OC)CC2)cc1	Abeta yeast res inconclusive, TDP-43 yeast inh 13µM, FUS suppressor inconclusive (no result: aSyn rescue)
O=C(COc1ccccc1C(=O)Nc1ccccc1)Nc1cccc(Cl)c1	none (no result: Abeta yeast res, TDP-43 yeast inh, FUS suppressor)
COc1ccc2c(C)cc(SCn3nnc4ccccc4c3=O)nc2c1	aSyn rescue 3.5µM
O=C(NOC(=O)c1ccccc1F)c1ccc(OC(F)F)cc1	none
Cc1ccc2oc(-c3cc(NC(=O)CC(C)C)ccc3Cl)nc2c1	none (no result: aSyn rescue)
O=C(Nc1ccccn1)c1ccc(Br)s1	TDP-43 yeast inh 6.3µM
